Test results published in PubChem BioAssay AID588335 (The Scripps Research Institute Molecular Screening Center, 2011).
Out of some 360,000 compounds screened, about 4,500 (1.2%) were called active. What follows is part of a selection rich in actives, with near analogues and random picks from the rest. Values without a mark were called inactive. Rule as the data show it: active = inhibition above about 30%; inactive = the rest.

Assay: inhibition of GDH and TPI enzymes – biochemical, absorbance, full deck, artefact control for M. tuberculosis FBA inhibitor project, primary screen (AID 588335);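 also: 0% = DMSO wells and 100% = wells lacking the enzyme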
Details: GDH-TPI coupled enzyme counterscreen, NADH absorbance; at 4.8 µM; hits give high values

Compound | inhibition
CCN(C[C@H]1N[C@@](CC)(C(=O)OC)[C@H]2C(=O)N(C)C(=O)[C@@H]12)C(=O)Nc1ccc(F)cc1 | 0%
N#Cc1c(-c2ccccc2)nc(SCc2cccc(C(F)(F)F)c2)[nH]c1=O | -3.35%
Cc1ccc(C)c(NC2=NCC(=O)N2c2ccc3c(c2)OCCO3)c1 | -1.83%
CC1CCCCC1NC(=O)COC(=O)Cc1ccc(Br)cc1 (configuration not stated) | 0.32%
COc1ccc(CCNC(=S)N2CCN(S(=O)(=O)c3ccc(F)cc3)CC2)cc1 | 1.03%
CC1CN/C(=C\C(=O)c2ccc(Br)cc2)C(=O)N1 (configuration not stated) | 33.3% (active)
NC(=S)NN=Cc1ccc(OC(=O)COc2cc(Cl)c(Cl)cc2Cl)cn1 | 49.8% (active)
COc1ccccc1C(C)NC(=O)Cc1ccsc1 (configuration not stated) | 6.79%
COc1ccc(C=C2CCC3C(CCCC34OCCO4)C2=O)cc1 (configuration not stated) | 25.5%
Cn1c(SCC(=O)c2ccccc2)ncc(C(=O)Nc2ccc(F)cc2)c1=O | 2.1%
CC(C)c1cc(C(=O)O)n[nH]1 | 8.57%
CCc1nn(CC(=O)N2CCN(c3cc(C)ccc3C)CC2)c(=O)c2cc3occc3n12 | 3.06%
O=C(O)CCn1c(O)c(C=C2N=c3ccccc3=N2)sc1=S | 22.8%
CSCC[C@H](NC(=O)OC(C)(C)C)C(=O)N/N=C/c1cc2ccc(C)cc2nc1Cl | 14.8%
CN1CCN(C(=O)CCc2ncc(C(F)(F)F)cc2Cl)CC1 | -4.79%
O=C(N/N=C/c1cc([N+](=O)[O-])ccc1O)/C(=C\c1cccs1)NC(=O)c1ccccc1 | 15.7%
CCOC(=O)c1ccc(COC(=O)c2cc(=O)[nH]c3ccccc23)o1 | 7.46%
CC(C)Cn1cc(-c2cncc3nccn23)cn1 | 4%
COc1ccc(-c2nonc2NC(=O)c2oc3ccc(F)cc3c2C)cc1OC | -4.27%
Cc1ccc(S(=O)(=O)Nc2nc(C)cc(N/N=C/c3ccc(O)cc3)n2)cc1 | 31.1% (active)
Cc1ccc(NC(=O)C(=O)NCc2ccco2)c(C)c1 | 2.52%

Compound | inhibition
COc1cc(C=NC2CCCCC2)ccc1O | 32.4% (active)
CCOc1cc(/C=N/NC(=O)c2c(C)nc3ccc(Cl)cn23)ccc1O | 52.2% (active)
C=CCCC(=O)Nc1nc(C)c(-c2csc(Nc3ccc(Cl)cc3)n2)s1 | 16.8%
COc1cc(OC)cc(C(=O)N[C@H](C(=O)Nc2nc3ccccc3[nH]2)C(C)C)c1 | 12.4%
COc1ccc(-c2cc(C(=O)NC(Cc3c[nH]c4ccccc34)C(=O)O)c(C)o2)cc1OC (configuration not stated) | 1.44%
CCc1ccc(C(=O)COC(=O)c2ccco2)cc1 | -8.19%
CCN(c1ccc(NC(=O)COC(=O)CCc2nc3ccccc3n2-c2ccccc2)cc1)C(C)C | 8.52%
COc1ccc2[nH]c(C(=O)N/N=C/c3cc(OC)c(OC)c(OC)c3)cc2c1 | 63% (active)
N=c1ccccn1Cc1ccccc1 | -9.4%
O=C(NCCc1ccccn1)c1cc(-c2ccc(Cl)cc2)nc2ccccc12 | 19.5%
CCSc1nc2sc3c(c2c(=O)n1-c1ccc(C)cc1)CCN(C)C3 | 30.7% (active)
COc1cccc(N2CC(C(=O)NCc3n[nH]c(=O)c4ccccc34)CC2=O)c1 (configuration not stated) | 3.52%
Cc1ccc(C(=O)NCC(c2cccs2)N(C)C)cc1S(=O)(=O)N1CCOCC1 (configuration not stated) | 3.9%
NC(N)=NCCCc1cn(CC(=O)N2CCNCC2)nn1 | 1.79%
CCCC(=O)N1CCC(CCC(=O)NC2CC2)CC1 | -6.29%
C/C(=N\Nc1cccc(C(=O)O)c1)c1ccc2c(c1)Nc1ccccc1S2 | 7.28%
Cc1ccc(-c2cc(C(=O)N/N=C/C=C/c3ccco3)c3ccccc3n2)cc1C | 52.1% (active)
Cc1cc(=O)[nH]c(Nc2cccc(Br)c2)n1 | -6.37%
Brc1ccc(CN2CC[C@H]3C=CCc4cccc(c43)C2)cc1 | 6.9%
CCC(C)C1(C2CCCC2)NC(=O)NC1=O (configuration not stated) | 0.88%
Cc1ccc(/C=N/NC(=O)Cn2nc(C)c(Br)c2C)o1 | 5.47%

Compound | inhibition
CCOC(=O)c1ccccc1NC(=S)N1CCC(C(N)=O)CC1 | -2.65%
COc1ccc(OC)c(-n2cc3c(=O)n(C)c(=O)n(C)c3c2)c1 | 17.5%
O=C(N/N=C/c1ccc(Br)o1)c1cncc(Br)c1 | 33.6% (active)
CCOC(=O)Cn1c(O)c(N=NC(=O)CNC(=O)Cc2ccccc2)c2ccccc21 | 28.8%
Cc1c(C=O)c2ccccn2c1C(=O)c1ccncc1 | 23.7%
Cc1ccc(C(=O)NNc2ncnc3ccccc23)cc1 | 43.8% (active)
O=C(NCc1ccccc1Cl)C1CCC(CNc2c(N3CCCCC3)c(=O)c2=O)CC1 (configuration not stated) | 4.69%
Cc1cc(NC(=O)/C=C/C(=O)N(c2ccccc2C)C(C(=O)NC2CCCC2)c2ccc(F)cc2)no1 (configuration not stated) | 15.8%
CCN(CC)C(=O)c1sc(NC(=O)c2ccco2)c(C#N)c1C | 33.3% (active)
CCSc1nnc(SCC(=O)NNC(=O)c2ccccc2F)s1 | -1.01%
CCC(CC)C(=O)Nc1cccc(C(=O)N2CCCC2)c1 | 2.12%
COc1ccc(/C=C/C(=O)NC(=S)NN2CCCCC2c2cccnc2)cc1 (configuration not stated) | 10.5%
O=C(NN=CC=Cc1ccccc1)C(O)C(O)C(=O)NN=CC=Cc1ccccc1 (configuration not stated) | 20.2%
CCOc1cc2c(Cl)ncnc2c(OCC)c1OCC | 2.46%
NS(=O)(=O)c1ccc(NC2=CC(c3ccc(F)cc3)N(c3ccc(S(N)(=O)=O)cc3)C2=O)cc1 (configuration not stated) | 4.35%
CCOC(=O)C1CCN(S(=O)(=O)c2ccc3c(c2)N(C)C(=O)CC(=O)N3C)CC1 | 6.72%
O=C(CC(=O)c1cccnc1)c1ccccc1 | 31.5% (active)
CCCSC1=C(C#N)C(c2ccccc2C)C(C(=O)OC)C(=O)N1 (configuration not stated) | 3.67%
COc1ccc(/C=N/Nc2ncnc3sc4c(c23)CCCC4)cc1O | 34.2% (active)
COc1ccc(/C=C(/NC(=O)c2ccc(C)cc2)c2nc3ccccc3[nH]2)cc1OC | 46.6% (active)
